High-throughput results: PubChem BioAssay, several laboratories
p47phox inh = blocks human p47phox regulatory protein of NADPH oxidases | AID 1274 | p47phox/p22phox peptide binding, fluorescence polarization, 2 h | P14598 | 220,000 compounds, 0.53% hits | inhibition, % at 24.7 µM;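 active means inhibition above about 30%, limit read from the data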;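 further: 0% = p47phox with labelled peptide and 100% = labelled peptide alone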
Mcl1-Noxa inh = Mcl-1/Noxa interaction inhibition. TR-FRET Mcl-1/Noxa peptide binding, 2 h. inhibition, % at 21.7 µM. 220,000 compounds, 1.5% hits;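 active means compounds that cut the protein-peptide binding signal by more than 50% relative to plate controls in a single-dose test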;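 further: His-tagged Mcl-1 with rhodamine Noxa BH3 peptide and terbium anti-His antibody; 0% = Mcl-1 plus Noxa peptide wells and 100% = peptide-only wells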
Target sequence (Q07820 whole entry, looked up): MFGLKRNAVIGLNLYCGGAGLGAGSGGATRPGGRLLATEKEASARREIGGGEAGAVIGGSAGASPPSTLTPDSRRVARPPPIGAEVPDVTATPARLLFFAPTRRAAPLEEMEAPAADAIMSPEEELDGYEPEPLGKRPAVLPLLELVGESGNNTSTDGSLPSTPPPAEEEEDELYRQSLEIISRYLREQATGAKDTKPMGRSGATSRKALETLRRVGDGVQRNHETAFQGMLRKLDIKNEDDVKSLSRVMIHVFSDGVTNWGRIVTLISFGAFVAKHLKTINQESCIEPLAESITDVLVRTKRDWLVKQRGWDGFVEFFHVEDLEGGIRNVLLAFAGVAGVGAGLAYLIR
14-3-3 Bad inh = disrupts binding of bovine 14-3-3 zeta to phospho-Bad peptide | 220,000 compounds, 0.71% hits | AID 781 | inhibition, % at 21.7 µM | TR-FRET 14-3-3zeta/Dy647-pBad peptide displacement, 1 h;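 active means inhibition above about 70%, limit read from the data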;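 further: 0% = full 14-3-3 plus peptide FRET controls and 100% = background without 14-3-3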
Target sequence (P63103 whole entry, looked up): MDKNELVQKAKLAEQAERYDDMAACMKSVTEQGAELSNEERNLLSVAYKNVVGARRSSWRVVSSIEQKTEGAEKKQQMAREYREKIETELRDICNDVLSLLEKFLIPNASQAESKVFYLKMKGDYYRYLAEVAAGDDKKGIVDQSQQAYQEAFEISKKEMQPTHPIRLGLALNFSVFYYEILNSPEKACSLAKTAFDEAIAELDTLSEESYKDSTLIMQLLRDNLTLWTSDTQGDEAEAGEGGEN
Mcl1-Bid inh = disrupts binding of human Mcl-1 to Bid peptide | Q07820 | TR-FRET Mcl-1/Bid-Dy647 peptide binding, 1536-well | inhibition, % at 21.7 µM | 220,000 compounds, 0.97% hits | AID 1021;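 active means compounds that cut the binding signal by more than half at the single screening dose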;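 further: His-tagged Mcl-1 with europium anti-His antibody binding Bid BH3 peptide; 0% = Mcl-1 plus peptide wells and 100% = peptide-only wells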
Bim-Mcl-1 = inhibitors of Bim-Mcl-1 interaction, human | Bead-based flow cytometry, Bim peptide-Mcl-1 binding | inhibition, % at 10 µM | 190,000 compounds, 0.1% hits | AID 1009; in the data active means inhibition above about 40%;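 further: 0% = no compound tracer wells and 100% = peptide blocker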
* marks the source's active call; other numbers are inactive results; nt = not tested or not shown; + = active, no number; [ ] = remark or other dose. Hits are enriched below; roughly 3.2% of the tested compounds scored in any of these assays.

SMILES | p47phox inh | Mcl1-Noxa inh | 14-3-3 Bad inh | Mcl1-Bid inh | Bim-Mcl-1
Cn1nccc1C(=O)Nc1ccccc1C(=O)O | 178* | 16 | 43 | 5 | -1
CN(C)c1ccc2c(c1)Sc1cc(N(C)C)ccc1N2C(=O)c1ccccc1 | -11 | -2 | -12 | -33 | nt
Cc1c(NC(=O)c2ccc(S(=O)(=O)N(C)c3ccccc3)cc2)c(=O)n(-c2ccccc2)n1C | 1 | -2 | -6 | -15 | 0
N#Cc1ccc(N/N=C/c2cn(-c3ccccc3)nc2-c2ccccc2)c([N+](=O)[O-])c1 | 51* | 5 | 8 | -2 | 3
Cc1ccc(-n2c(-c3ccc(Cl)cc3)c[n+]3c2CCC3)cc1 | -1 | 5 | -1 | -14 | nt
COc1ccccc1CC1(C)NC(=O)N(CC(=O)N2CCc3ccccc3C2)C1=O (centres undefined) | -9 | 15 | 4 | 57* | 1
O=C(Cc1ccccc1)NNC(=O)c1ccccc1C(=O)O | -8 | 13 | 6 | -4 | nt
Cc1cc2nc3ccc(=[N+](C)C)cc-3sc2cc1N | + | 51* | -125 | -76 | nt
COc1ccc(OCC(O)CNC(=O)Nc2cccc3ccccc23)cc1 (centres undefined) | -8 | -1 | -4 | -9 | nt
Oc1ccccc1Nc1nc(NCC2CCCO2)c2ccccc2n1 (centres undefined) | -23 | 35 | 77* | -53 | 3
O=C(CSc1nncs1)NCc1ccc(F)cc1 | 1 | 8 | -9 | -25 | 0
COc1ccc(CCN=C(C)C2=C(O)C(c3ccccc3)OC2=O)cc1OC (centres undefined) | 0 | 1 | -1 | -1 | 0
O=[N+]([O-])c1ccc(N/N=C/c2ccc(OCc3cccc4ccccc34)cc2)nc1 | -24 | 31 | 14 | 13 | 0
Cc1ccc(/C=C/C2=Cc3c(sc(NC(=O)CSc4n[nH]c(N)n4)c3C#N)C(C)(C)C2)o1 | -32 | 97* | 2 | -30 | 8
CCC(CC)C(=O)NN(C(=O)c1ccncc1)C1CC(=O)N(c2ccccc2)C1=O (centres undefined) | -4 | -1 | -6 | -8 | nt
CC1CCCN(CCOCCOc2ccc(Br)cc2Cl)C1 (centres undefined) | -6 | 26 | 5 | 18 | -4
CCOC(=O)c1c(NC(=O)CC(C)C)sc(C(C)=O)c1C | 3 | -20 | -8 | 6 | nt
O=C(COC(=O)c1ccc2c(c1)C(=O)N(c1cccc3ncccc13)C2=O)c1ccc(Cl)cc1 | 56* | 39 | 75* | 45 | 0
N#CC(C(N)=O)=C1CCCCC1 | 75* | -12 | 5 | -29 | nt
O=C(Nc1ccc(S(=O)(=O)Nc2nccs2)cc1)c1cccc(N2C(=O)c3ccccc3C2=O)c1 | -94 | 53* | -6 | -98 | -1
COc1cccc2c(SCC(=O)N/N=C/c3ccc(O)c(O)c3)cc(C)nc12 | -5 | 64* | 4 | -16 | 10
N#Cc1c(Cl)nsc1NN | 7 | 22 | -15 | -44 | -1
C=CCOC(=O)/C=C/C(=O)NC(N)=O | 3 | 39 | 12 | 75* | nt
COc1ccc(C(=O)CSc2cc(C)nc3nc(C)nn23)cc1OC | 129* | -3 | 13 | 19 | 0
N#Cc1ccsc1NC(=O)CN1CCN(c2ccc(O)cc2)CC1 | -4 | 72* | -6 | -30 | -6
SMILES | p47phox inh | Mcl1-Noxa inh | 14-3-3 Bad inh | Mcl1-Bid inh | Bim-Mcl-1
O=C(c1cnn2c(C(F)(F)F)cc(-c3cccs3)nc12)N1CCOCC1 | 0 | 10 | -5 | 69* | 0
CN(C(=O)NC1CCCCC1)c1ccccc1 | 2 | -7 | -6 | -25 | 51*
O=C(NCCO)Nc1ccc2nsnc2c1 | 0 | -13 | 1 | 5 | 4
CC(=O)C1C(c2cccc(F)c2)c2c(n[nH]c2C)CC1(C)O (centres undefined) | 1 | -12 | 3 | -18 | nt
O=C(NCCC1CC1(Cl)Cl)Nc1ccccc1 (centres undefined) | 4 | 3 | 3 | -3 | nt
Cc1cc(O)c(C=O)c2c1C(=O)Oc1c(CO)c(O)c3c(c1O2)C(O)OC3=O (centres undefined) | -25 | 53* | 58 | 40 | 1
Cc1ccc(C2C3=C(CCCC3=O)Nc3[nH]c(=S)[nH]c(=O)c32)cc1 (centres undefined) | -14 | 12 | 19 | -17 | -2
CCC(C)(C)C1CCc2nc3ccccc3c(C(=O)OC(C)C(=O)Nc3c(C)n(C)n(-c4ccccc4)c3=O)c2C1 (centres undefined) | -12 | 2 | -24 | 0 | -2
C=CCN(c1ccc(F)cc1)S(=O)(=O)c1cc(C(=O)OCC(=O)N(C)C2CCS(=O)(=O)C2)ccc1Cl (centres undefined) | -11 | 7 | 10 | -14 | nt
Cc1nnsc1-c1nnc(SCC(=O)c2ccccc2)n1C1CC1 | 5 | -4 | 1 | -9 | nt
O=C(O)/C=C/c1ccc(-n2ccnc2)cc1 | 0 | -4 | 0 | -10 | nt
Cc1noc(C)c1C(=O)N1CCCc2ccccc21 | 53* | 3 | 2 | -20 | 0
Cn1ccnc1SCC(=O)Nc1ccc(F)c([N+](=O)[O-])c1 | -1 | 5 | 1 | -19 | -4
O=S1(=O)N=C(Oc2cccc3ccccc23)c2ccccc21 | 20 | 45 | 86* | 1 | -1
CCN(CC)C(=O)CN1CCN(c2ncccn2)CC1 | -9 | 0 | 47 | 56* | -6
CC(C)CNC(=O)C(=O)NNC(=O)C1CCCCC1 | -137 | 1 | 1 | -19 | 3
Cc1[nH]c(=O)[nH]c(=O)c1S(=O)(=O)N(CC(C)C)CC(C)C | 10 | -2 | 14 | 5 | -1
C=CC(c1ccccc1)C(C(=O)c1ccccc1)N(C)C (centres undefined) | -2 | -9 | -5 | 82* | -1
COc1cc(CNc2ccc3[nH]c(=O)[nH]c3c2)cc(Cl)c1OCC(=O)NC(C)(C)C | 1 | 59* | -6 | -14 | 3
O=C(Nc1ccc(F)cc1)C(Sc1nc2ccccc2[nH]1)c1ccccc1 (centres undefined) | -14 | 6 | -13 | -16 | -4
COCCN1C(=O)N(c2cccc(C)c2)C(=O)C1CC(=O)Nc1ccc(F)cc1 (centres undefined) | 7 | 10 | 93* | -17 | 0
CC1(C)CC(=O)c2cnc3c(C#N)cnn3c2C1 | -6 | 18 | -1 | 53* | 1
O=[N+]([O-])c1cc(Cl)cc(/C=N/Nc2nc3ccccc3s2)c1O | 3 | 67* | -10 | -15 | -1
CN1CCN(CCOc2ccc(Cl)c(Cl)c2)CC1 | -7 | 33 | 16 | 11 | -2
N#Cc1ccsc1NC(=O)CN1CCN(c2ccccc2)CC1 | -24 | 43 | -13 | -13 | 0
SMILES | p47phox inh | Mcl1-Noxa inh | 14-3-3 Bad inh | Mcl1-Bid inh | Bim-Mcl-1
COc1ccc(N2CCC(CNC(=O)Nc3ccc(OC)cc3OC)C2)cc1 (centres undefined) | -17 | 90* | -11 | -86 | -2
CCOc1cc(N2CCOCC2)c(OCC)cc1NS(=O)(=O)c1ccc(Cl)s1 | 59* | 41 | 83* | -38 | -1
O=[N+]([O-])c1ccccc1CN1CCN(Cc2c[nH]c3ccccc23)CC1 | 0 | 41 | 48 | 9 | -1
CCCCCC1CC(CC(=O)O)C(=O)O1 (centres undefined) | -5 | -16 | 9 | -19 | 2
O=C(NCC(c1cccnc1)N1CCOCC1)c1cccc(Cl)c1 (centres undefined) | -6 | 10 | 3 | 57* | -3
Cc1cc(C)cc(NC(=O)COC(=O)CN=C2NS(=O)(=O)c3ccccc32)c1 | 2 | 3 | -6 | -9 | -6
CC(C)(C)NC(=O)c1ccc2nsnc2c1 | -11 | 2 | 90*[fluorescence artefact?] | 2 | -4
